# Reference: PubChem BioAssay (NCATS)
# “And” between values parts separate entries of the source, which are not always exact repeats. Identical values can stand only once. Results filed as inconclusive are left out. Entries that show only a call come without a potency. A number with no mark means an inactive call. The source made the active and inactive calls. Calls come from the whole dose curve; as a rule, active = well fitted curve in the direction sought with a large enough effect; inconclusive = small, poorly fitted or top-dose-only effect, or another doubt; inactive = no such curve, though single readings can be large; an effect the other way counts as inactive or inconclusive.
# How the values were obtained:
# W2 = assay: qHTS profiling for inhibitors of Plasmodium falciparum proliferation (AID 504749); note: nearly all actives have a fitted effect of over 60% in size; note: potency is the fitted concentration of half-maximal effect; settings: P. falciparum in erythrocytes, SYBR Green DNA, 72 h; series mostly up to 28.7 µM
# Outline: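 P. falciparum-infected erythrocytes (0.3% parasitemia, 2.5% hematocrit final) were exposed to compounds for 72 h at 37 C in 5% CO2, then lysed with SYBR Green buffer overnight at room temperature; parasite DNA fluorescence was normalized to artemisinin and DMSO controls.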
# CRL-7250 [1] = assay: Cytotoxic Profiling of Annotated Libraries Using Quantitative High-Throughput Screening (AID 1296008); settings: Five cell lines viability, CellTiter-Glo ATP luminescence, 48-72 h; max response: hits give low values; note: nearly all actives have a fitted effect of over 60% in size
# Outline: (§1)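 Compounds were pin-transferred onto cells and incubated 48 or 72 hr at 37 degree Celsius, 95% humidity. CellTiter-Glo was added, plates sat 10 min at room temperature, then ATP-coupled luminescence was imaged as the viability read-out.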
# HEK293 = assay: as above; settings: Five cell lines viability, CellTiter-Glo ATP luminescence, 48-72 h; max response: hits give low values
# Outline: as §1
# HaCat [2] = assay: as above; settings: Five cell lines viability, CellTiter-Glo ATP luminescence, 48-72 h; max response: hits give low values
# Outline: as §1
# KB-3-1 = assay: as above; settings: Five cell lines viability, CellTiter-Glo ATP luminescence, 48-72 h; max response: hits give low values
# Outline: as §1
# NIH3T3 [3] = assay: as above; settings: Five cell lines viability, CellTiter-Glo ATP luminescence, 48-72 h; max response: hits give low values
# Outline: as §1
# HACAT [4] = assay: qHTS assay to identify novel small-molecules to repurpose for Merkel cell carcinoma treatment (AID 1296009); settings: MCC and control cell lines, CellTiter-Glo viability, 72 h; at 44.8 µM (top of the series) unless noted; note: nearly all actives have a fitted effect of over 60% in size; note: potency is the fitted concentration of half-maximal effect
# Outline: (§2)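 Cells exposed to NPC (8-point) and MIPE (11-point) compound dilutions for 72 hr at 37 degree celsius; viability read by CellTiter-Glo luminescence, normalized to no-cell and DMSO in-plate controls.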
# MCC-13 = assay: as above; settings: MCC and control cell lines, CellTiter-Glo viability, 72 h; series mostly up to 46 µM
# Outline: as §2
# MKL-1 = assay: as above; settings: MCC and control cell lines, CellTiter-Glo viability, 72 h; series mostly up to 46 µM
# Outline: as §2
# MKL-2 = assay: as above; settings: MCC and control cell lines, CellTiter-Glo viability, 72 h; series mostly up to 46 µM
# Outline: as §2
# UISO = assay: as above; settings: MCC and control cell lines, CellTiter-Glo viability, 72 h; series mostly up to 46 µM
# Outline: as §2
# WaGa = assay: as above; settings: MCC and control cell lines, CellTiter-Glo viability, 72 h; series mostly up to 46 µM
# Outline: as §2
# C33A = assay: Primary qHTS to identify gynecologic anti-cancer compounds using libraries of approved drugs and bioactive compounds (AID 1345084); settings: Gynecologic cancer cell panel viability, ATPlite luminescence, 48 h; series mostly up to 57.5 µM; note: nearly all actives have a fitted effect of over 55% in size
# Outline: (§3)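 Cells, 1,000 per well, plated 16 h, then exposed 48 h at 37 C to compounds. Viability by ATPlite luminescence after 15 min at room temperature.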
# CASKI = assay: as above; settings: Gynecologic cancer cell panel viability, ATPlite luminescence, 48 h; series mostly up to 57.5 µM
# Outline: as §3
# Es-2 = assay: as above; settings: Gynecologic cancer cell panel viability, ATPlite luminescence, 48 h; series mostly up to 57.5 µM
# Outline: as §3
# MCC-26 = assay: qHTS assay to identify novel small-molecules to repurpose for Merkel cell carcinoma treatment (AID 1296009); settings: MCC and control cell lines, CellTiter-Glo viability, 72 h; series mostly up to 46 µM; note: nearly all actives have a fitted effect of over 60% in size; note: potency is the fitted concentration of half-maximal effect
# Outline: as §2
# NIH3T3 [5] = assay: as above; settings: MCC and control cell lines, CellTiter-Glo viability, 72 h; at 44.8 µM (top of the series) unless noted
# Outline: as §2
# CAOV3 = assay: Primary qHTS to identify gynecologic anti-cancer compounds using libraries of approved drugs and bioactive compounds (AID 1345084); settings: Gynecologic cancer cell panel viability, ATPlite luminescence, 48 h; series mostly up to 57.5 µM; note: nearly all actives have a fitted effect of over 55% in size
# Outline: as §3
# CRL-7250 [6] = assay: qHTS assay to identify novel small-molecules to repurpose for Merkel cell carcinoma treatment (AID 1296009); settings: MCC and control cell lines, CellTiter-Glo viability, 72 h; at 44.8 µM (top of the series) unless noted; note: nearly all actives have a fitted effect of over 60% in size; note: potency is the fitted concentration of half-maximal effect
# Outline: as §2
# HEK293T = assay: as above; settings: MCC and control cell lines, CellTiter-Glo viability, 72 h; at 44.8 µM (top of the series) unless noted
# Outline: as §2
smiles,measurement,setting,value
O=C(O)COc1ccccc1,Potency,W2,inactive
same,max response,CRL-7250 [1],4.33%
same,max response,HEK293,2.38%
same,outcome,HaCat [2],inactive
same,max response,KB-3-1,-13.1%
same,max response,NIH3T3 [3],-0.908%
same,outcome,HACAT [4],inactive
same,Potency,MCC-13,inactive
same,Potency,MKL-1,inactive
same,Potency,MKL-2,inactive
same,Potency,UISO,inactive
same,Potency,WaGa,inactive
same,Potency,C33A,inactive
same,Potency,CASKI,inactive
same,Potency,Es-2,inactive
COC(C)(C)CCCC(C)C/C=C/C(C)=C/C(=O)OC(C)C (centres undefined),Potency,W2,10.7 µM (active)
same,max response,CRL-7250 [1],1.51%
same,max response,HEK293,3.25%
same,outcome,HaCat [2],inactive
same,max response,KB-3-1,3.28%
same,outcome,NIH3T3 [3],inactive
same,outcome,HACAT [4],inactive
same,Potency,MCC-13,inactive
same,Potency,MCC-26,inactive
same,Potency,MKL-1,inactive
same,Potency,MKL-2,inactive
same,outcome,NIH3T3 [5],inactive
same,Potency,UISO,inactive
same,Potency,WaGa,inactive
same,Potency,C33A,inactive
same,Potency,CASKI,inactive
same,Potency,Es-2,inactive
CC(=O)NCCc1c[nH]c2ccccc12,max response,CRL-7250 [1],-10.8%
same,max response,HEK293,-1.55%
same,outcome,HaCat [2],inactive
same,outcome,KB-3-1,inactive
same,outcome,NIH3T3 [3],inactive
same,outcome,HACAT [4],inactive [at 92 µM]
same,outcome,NIH3T3 [5],inactive [at 92 µM]
same,Potency,C33A,inactive
same,Potency,CAOV3,inactive
same,Potency,CASKI,inactive
same,Potency,Es-2,inactive
CCc1c(C(=O)C(N)=O)c2c(OCC(=O)O)cccc2n1Cc1ccccc1,max response,CRL-7250 [1],2.27% and 4.29%
same,max response,HEK293,-0.0349%
same,max response,HaCat [2],-1.12% and -1.77%
same,max response,KB-3-1,9.54%
same,outcome,KB-3-1,inactive
same,max response,NIH3T3 [3],-3.2%
same,outcome,NIH3T3 [3],inactive
same,Potency,MCC-13,inactive
same,Potency,MCC-26,inactive
same,Potency,MKL-1,inactive
same,Potency,MKL-2,inactive
same,outcome,NIH3T3 [5],inactive
same,Potency,UISO,inactive
same,Potency,WaGa,inactive
same,Potency,C33A,inactive
same,Potency,CASKI,inactive
same,Potency,Es-2,inactive
C[C@]12Cc3cn[nH]c3C[C@@H]1CC[C@@H]1[C@H]2CC[C@@]2(C)[C@H]1CC[C@]2(C)O,max response,CRL-7250 [1],3.97%
same,max response,HEK293,-21.8%
same,outcome,HaCat [2],inactive
same,max response,KB-3-1,-0.691%
same,max response,NIH3T3 [3],-12.4%
same,outcome,HACAT [4],inactive
same,Potency,MCC-13,inactive
same,Potency,MCC-26,inactive
same,Potency,MKL-1,inactive
same,Potency,MKL-2,inactive
same,Potency,UISO,inactive
same,Potency,WaGa,inactive
Cc1ccccc1-n1c(Cn2ncc3c(N)ncnc32)nc2cccc(C)c2c1=O,max response,CRL-7250 [1],-1.16%
same,outcome,CRL-7250 [1],inactive
same,outcome,HEK293,inactive
same,outcome,HaCat [2],inactive
same,outcome,KB-3-1,inactive
same,max response,NIH3T3 [3],1.98%
same,outcome,NIH3T3 [3],inactive
same,outcome,CRL-7250 [6],inactive
same,outcome,HACAT [4],inactive
same,outcome,HEK293T,inactive
same,Potency,MCC-13,13.2 µM (active)
same,Potency,MKL-2,inactive
same,outcome,NIH3T3 [5],inactive
same,Potency,UISO,1.32 µM (active)
same,Potency,C33A,inactive
same,Potency,CASKI,inactive
same,Potency,Es-2,inactive
